Compounds with a hit are over-represented: about 12% of the library has one in this group of screens.
HP1b chromo inh: HP1-beta chromodomain-methylated histone interaction inhibition; P83916; AlphaScreen HP1-beta / biotin-H3K9me3 peptide binding; Potency, µM (doses to about 114 µM), without a hit: at the top dose activity change, negative = inhibition, usual class: inhibitors; 390,000 tested, 0.56% active; also: nearly all actives have a fitted effect of over 70% in size
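HP1-beta protein (50 nM final) preincubated 30 min at room temperature with biotinylated H3(1-18)K9me3 peptide (50 nM) in PBS pH 7.4, 0.01% Tween-20, then compound added for 30 min. AlphaScreen streptavidin donor/nickel chelate acceptor beads (10 ug/mL final), 30 min dark, luminescence read.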
JMJD2A Tudor: JMJD2A Tudor domain (human) inhibition. 390,000 tested, 4.4% active. AlphaScreen JMJD2A-Tudor / H3K4me3 peptide binding. O75164. Potency, µM (titrated, usually from 114 µM), for inactives: top-dose activity change, negative = inhibition, usual class: inhibitors. AID 504339; also: % is scaled to controls: 0 for no effect and ±100 for the full control effect; nearly all actives have a fitted effect of over 50% in size
G9a inh: G9a (human) methyltransferase inhibition. Q96KQ7. G9a H3K9 monomethylation, AlphaScreen, 2 h. Potency, µM (doses to about 102 µM), without a hit: at the top dose activity, negative = inhibition, actives largely listed as inhibitors. 350,000 tested, 8.8% active. AID 504332; also: % is scaled to controls: 0 for no effect and ±100 for the full control effect; nearly all actives have a fitted effect of over 75% in size
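AlphaScreen detection with an anti-monomethyl H3K9 antibody quantified product after a 2 h room-temperature reaction containing 500 nM biotinylated H3K9 peptide, 20 µM SAM and 20 nM enzyme, which had been preincubated 15 min with compound.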
Sfp inh: blocks B. subtilis Sfp PPTase activity; Biochemical Sfp PPTase activity, qHTS; Potency, µM, inactives show largest response in the series, negative = inhibition, actives largely listed as inhibitors; 310,000 tested, 3.5% active;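 also: the enzyme is Sfp with the accession as filed and its product quenches rhodamine fluorescence; 0% = enzyme reaction without inhibitor and -100% = no enzyme wells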
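Reaction rates are the 30-min fluorescence difference (ex 525, em 598 nm) in wells containing 15 nM Sfp, 5 uM rhodamine-CoA and 12.5 uM BHQ-2-YbbR at pH 7.6 with 10 mM MgCl2.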
BAZ2B block: inhibitors of human BAZ2B bromodomain. Q9UIF8. AlphaScreen BAZ2B-H3K14Ac peptide displacement. Potency, µM (top dose mostly 114 µM), inactives show at the top dose activity change, negative = inhibition, actives largely listed as inhibitors. 360,000 tested, 4.4% active; also: % is scaled to controls: 0 for no effect and ±100 for the full control effect; nearly all actives have a fitted effect of over 60% in size
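BAZ2B 50 nM plus b-H3(5-23)K14Ac 50 nM, PBS pH 7.4/0.01% Tween-20, 30 min RT; compound added (max 110 uM), 30 min RT; streptavidin donor/Ni-chelate acceptor beads 10 ug/mL final, 20 min dark; AlphaScreen read.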
Active calls of the source: *; ? = inconclusive; / = not tested or not shown; ! = not confirmed by another sample; [ ] = remark or other dose. Calls follow the shape of the dose curve; as a rule, active = well fitted curve in the direction sought with a large enough effect; inconclusive = small, poorly fitted or top-dose-only effect, or another doubt; inactive = no such curve, though single readings can be large; an effect the other way counts as inactive or inconclusive. Potency is read from the fitted curve at half-maximal effect.

SMILES | HP1b chromo inh | JMJD2A Tudor | G9a inh | Sfp inh | BAZ2B block
CN1CC[C@]2(c3cccc(O)c3)Cc3nc4ccccc4cc3C[C@H]2C1 | / | / | 7%[59 µM] | -11% | -12%
COC(=O)C1=C(c2cccc(OC)c2OC)C[C@@H]2CC[C@H]1N2C(=O)NCCS(C)=O (some centres undefined) | 63% | -13% | / | / | /
Cc1oc(-c2cccc(Cl)c2)nc1CN1CCC(C(=O)NCCCN2CCN(c3ccc(F)cc3)CC2)CC1 | -1% | -28% | ? | / | 22µM*
Cc1ccccc1O | 24% | -10% | / | / | /
CCc1ccc(/C=C(/C#N)C(N)=S)cc1 | ? | -34% | 8.9µM* | ? | ?
COc1cc(C=C(C#N)C#N)cc(O)c1O | / | / | 2.5µM* | / | /
O=C(O)Cn1cc(/C=C2\C(=O)NC(=O)N(c3ccc(Br)cc3)C2=O)c2ccccc21 | 9%[57 µM] | -9% | 56µM* | 28µM* | -4%
CCOC(=O)C1CCN(Cc2ccc(Cl)nc2)CC1 | 44% | -11% | 7%[2.33 µM] | 12% | 0%
CCOc1cccc(=NC2CCCCC2)c2c(C)n(C)c(C)c12 | ? | ? | 50µM* | -6% | ?
O=C(c1c[nH]c2ccc(S(=O)(=O)N3CCC4(CC3)OCCO4)cc2c1=O)N1CCC2(CC1)OCCO2 | -2% | -10% | 25% | 3% | -37%
O=C1N(CN2CCOCC2)c2ccccc2C1(O)c1c[nH]c2ccccc12 (centres undefined) | 28% | -14% | / | -1% | -16%
Cc1ccc(CN2C(=O)NC(=O)C3(Cc4c(nc5ccccn5c4=O)N4CCCCCC43)C2=O)cc1 (centres undefined) | 6% | -31% | ? | -10% | ?
O=C1C=C2C(=CCOC2O)O1 (centres undefined) | / | / | -41%[2.33 µM] | -28% | /
COc1ccc(CN2CCN(c3ccccc3F)CC2)cc1O | ? | 3.2µM* | 10µM* | -15% | ?
O=C(COC(=O)Cc1ccccc1)NNC(=O)c1ccc([N+](=O)[O-])cc1 | 34% | -4% | 15%[12.7 µM] | / | 10%
Cc1ccc2c(c1)CC1(CN2C)C(=O)NC(=O)N(c2ccccc2C)C1=O (centres undefined) | 34% | -5%[57.1 µM] | 10µM* | -9% | -5%
N#CC(C#N)=NNc1ccc(OC(F)(F)F)cc1 | / | / | 10µM* | ? | /
CN(C)[C@@H]1C(=O)C(C(N)=O)=C(O)[C@@]2(O)C(=O)C3=C(O)c4c(O)cccc4[C@@](C)(O)C3[C@H](O)C12 (some centres undefined) | 14µM*! | 3.2µM* | 4.5µM* | / | 6.3µM*
C[C@]12CCC3C(CC[C@H]4C[C@H](N)CC[C@]34C)C1CC[C@H]2O (some centres undefined) | 41% | 2% | 19% | -1% | -4%
Cc1ccccc1N1CCN(Cc2ccc3c(c2)OCO3)CC1 | 4% | 5.6µM* | 7.9µM* | -6% | ?
Fc1cccc(F)c1CN1CCN(c2ccc(Cl)cc2)CC1 | -1% | -18% | 13% | 3% | -7%
[N-]=[N+]=CC(=O)OC[C@H](N)C(=O)O | 29% | 32µM* | 15% | -2% | 4%
CCCCCn1c(=O)c(C(=O)Nc2cccc(C)c2)c(O)c2ccccc21 | 113% | 13% | / | -5% | 1%
CN1CCN(Cc2c(F)cccc2Cl)CC1 | ? | 10µM* | 22µM* | ? | 63µM*
CC(=O)c1ccc(-c2ccccc2)cc1 | 36% | 28% | 11%[59 µM] | 14% | 7%
SMILES | HP1b chromo inh | JMJD2A Tudor | G9a inh | Sfp inh | BAZ2B block
CCN(CC)C(=O)c1ccc2c(c1)C1C(Cl)C(Sc3ccccc3[N+](=O)[O-])CC1C(C(=O)O)N2 (centres undefined) | 11µM* | ? | 7.9µM* | 45µM* | 20µM*
CCC1(CC)C(=O)N(Cc2ccccc2)C(=O)N(Cc2ccccc2)C1=O | 83% | 60% | 23% | 1% | 37%
Cc1ccc(N2C(=O)NC(=O)/C(=C/c3cnn(-c4ccc(C)cc4)c3)C2=O)cc1 | 46% | -8% | 3.5µM* | -3% | 2%
C=CCN1C(=O)NC(=O)/C(=C/c2cccn2C)C1=O | 17% | -17% | 50µM* | -28% | 1%[57.1 µM]
C=CCn1cc(C=C2C(=O)N(C)C(=O)N(C)C2=O)c2ccccc21 | 43% | -11% | -3% | -5% | 5%
Cn1c(=O)oc2cc(S(=O)(=O)N3CCCC(C(=O)NCc4ccccc4Cl)C3)ccc21 (centres undefined) | 43% | -2% | 5%[59 µM] | / | -1%
CCN1C(=O)NC(=O)/C(=C\c2cn(CC(=O)O)c3ccccc23)C1=O | / | / | 9%[2.33 µM] | 2% | -14%
O=C1C(I)=CC(=C(c2cc(I)c(O)c(I)c2)c2ccccc2C(=O)O)C=C1I | / | / | ? | 32µM* | /
CN(C)C(=O)Oc1ccc(C(=O)c2ccccc2)cc1 | 25% | -4% | 16%[59 µM] | 4% | 4%
CC(=O)[C@H]1CC[C@H]2[C@@H]3CC[C@H]4C[C@](C)(O)CC[C@]4(C)[C@H]3CC[C@]12C | / | / | 7.9µM*! | 3% | /
CCCCn1c(-c2ccoc2C)n[nH]c1=S | 9% | 7.9µM* | 4µM* | -4% | 2%
COc1ccc(C2=NCC(=O)N(CC(=O)NCc3ccco3)c3sc4c(c32)CCCC4)cc1 | ? | ? | ? | -12% | ?
CCOC(=O)c1c(C)n(Cc2ccc3c(c2)OCO3)c2ccc(O)cc12 | -13% | -15% | ? | -10% | ?
CCOC(=O)[C@]12Cc3c(cc(OC)c(OC)c3OC)[C@H]1N(Cc1ccccc1)C(=O)c1ccccc12 | 14% | -27% | / | / | /
Fc1ccc(Cn2nnnc2C(c2ccc(F)cc2)N2CC=C(c3ccc(F)cc3)CC2)cc1 (centres undefined) | 5% | -17% | 18%[59 µM] | -7% | -9%
O=C1c2ccccc2C(=O)c2c1ccc1c(=O)n(-c3ccccc3)[nH]c21 | -6% | -21% | 3.2µM* | 2% | -26%
COC(=O)c1c(C)n(Cc2ccc3c(c2)OCO3)c2ccc(O)cc12 | -16% | ? | 35µM* | -8% | ?
Cc1cccc(C(=O)Nc2ccc3c(c2)CC2(C(=O)N(C)C(=O)N(C)C2=O)C2CCCN32)c1 (centres undefined) | 39% | -21% | 28µM* | -23% | -16%
CC(=O)OCC1=C(C(=O)O)N2C(=O)[C@@H](N)[C@@H]2SC1 | / | / | 0%[5.15 µM] | 22µM* | /
Cn1cccc1/C=C1/C(=O)NC(=S)N(Cc2ccc(F)cc2)C1=O | 35µM* | 45µM* | 10µM* | ? | 25µM*
COc1ccc(O)c(CN2CCCC(C(=O)c3sccc3C)C2)c1 (centres undefined) | -22% | -28%[57.1 µM] | 50µM* | 4% | ?
C[C@]12CC3CC(N)(C1)C[C@@](C)(C3)C2 | 13% | -10% | / | -20% | /
COc1ccc2[nH]cc(CCN(C)C)c2c1 | 9% | -12% | 56µM*! | -9% | 21%

Source: PubChem BioAssay
